# Unmarked numbers belong to inactive results. Results filed as inconclusive are left out. Calls of active or inactive are those of the source. Unless noted, cut-off not given; nearly all actives show AC50 up to about 26 µM.
# Legend:
# [1] = target: ATP-dependent translocase ABCB1 (Homo sapiens) (UniProt P08183); assay: MDR1 (ABCB1) efflux transporter inhibition, cell-based (AID 377; in the data active means fluorescence slope change above about 50%); details: MDR1-expressing cells, fluorescent substrate accumulation slope; hits give high values; concentration not given here
# Chain of ATP-dependent translocase ABCB1 (Homo sapiens) (P08183 whole entry, looked up): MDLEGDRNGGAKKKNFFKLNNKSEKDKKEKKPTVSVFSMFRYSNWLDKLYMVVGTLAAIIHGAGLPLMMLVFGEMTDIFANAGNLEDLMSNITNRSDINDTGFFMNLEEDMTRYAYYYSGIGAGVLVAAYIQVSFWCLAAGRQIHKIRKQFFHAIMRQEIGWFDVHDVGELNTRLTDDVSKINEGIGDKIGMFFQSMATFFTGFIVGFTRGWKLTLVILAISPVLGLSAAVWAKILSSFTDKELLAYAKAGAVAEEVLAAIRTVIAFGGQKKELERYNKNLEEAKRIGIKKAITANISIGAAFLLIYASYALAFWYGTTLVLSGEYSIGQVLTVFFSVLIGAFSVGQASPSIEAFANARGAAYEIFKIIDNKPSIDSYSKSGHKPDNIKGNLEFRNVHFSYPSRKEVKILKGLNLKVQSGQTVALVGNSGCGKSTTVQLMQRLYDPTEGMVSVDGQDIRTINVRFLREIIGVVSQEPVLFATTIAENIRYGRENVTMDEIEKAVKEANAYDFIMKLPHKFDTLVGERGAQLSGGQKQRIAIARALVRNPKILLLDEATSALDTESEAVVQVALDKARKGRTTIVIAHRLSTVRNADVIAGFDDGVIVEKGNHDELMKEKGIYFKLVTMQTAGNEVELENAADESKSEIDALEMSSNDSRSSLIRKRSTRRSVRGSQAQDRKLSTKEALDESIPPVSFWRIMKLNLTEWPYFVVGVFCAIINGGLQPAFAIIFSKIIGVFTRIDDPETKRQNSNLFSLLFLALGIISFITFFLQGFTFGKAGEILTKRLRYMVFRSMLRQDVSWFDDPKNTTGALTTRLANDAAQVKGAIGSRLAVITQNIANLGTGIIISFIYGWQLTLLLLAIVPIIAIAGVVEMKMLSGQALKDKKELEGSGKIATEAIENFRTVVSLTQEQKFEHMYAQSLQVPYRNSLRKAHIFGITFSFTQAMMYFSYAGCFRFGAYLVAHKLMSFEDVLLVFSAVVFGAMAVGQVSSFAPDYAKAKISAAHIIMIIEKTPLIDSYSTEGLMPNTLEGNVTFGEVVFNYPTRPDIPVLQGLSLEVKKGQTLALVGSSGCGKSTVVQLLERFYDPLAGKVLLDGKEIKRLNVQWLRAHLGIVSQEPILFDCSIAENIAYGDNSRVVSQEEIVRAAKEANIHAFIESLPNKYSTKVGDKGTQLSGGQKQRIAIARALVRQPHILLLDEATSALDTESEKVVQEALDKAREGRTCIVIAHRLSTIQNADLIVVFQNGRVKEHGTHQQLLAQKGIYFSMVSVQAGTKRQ
# [2] = growth inhibition of DIPG glioma cells, dose response, cell-based, SU-DIPG-XVII, MIPE5.0, CellTiter-Glo, qHTS (AID 1347060); details: SU-DIPG-XVII viability, CellTiter-Glo ATP luminescence
# [3] = viability loss in pontine glioma line – cell-based, SU-DIPG-XXV, MIPE5.0, CellTiter-Glo, qHTS, dose response (AID 1347065); details: CellTiter-Glo ATP luminescence;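 further: cells exposed to compound for 48 hours before ATP readout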
# [4] = JHH-DIPG-1 glioma cell viability, MIPE5.0 library, CellTiter-Glo luminescence, qHTS (AID 1347067); details: JHH-DIPG-1 glioma viability, CellTiter-Glo ATP luminescence;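 further: cells exposed to compound for 48 hours before readout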
# [5] = SU-DIPG-XXV glioma cell viability, MIPE5.0 library, qHTS (AID 1347068; cut-off not given, nearly all actives have IC50 up to about 30 µM)
# [6] = test system: Hepatitis C virus NS3 helicase; assay: HCV NS3 helicase inhibitors, primary screen, biochemical, fluorescence polarization, LOPAC1280 library (AID 687035; in the data active means inhibition above about 37%); details: Purified HCV NS3 helicase, Cy5-dT15 ssDNA binding fluorescence polarization; hits give high values; concentration not given here
# [7] = Cy5 fluorescence quenching or enhancement artefacts, artefact control for HCV NS3 helicase inhibitor project, biochemical, LOPAC1280 (AID 687037; call rule not given here); details: Cy5-DNA-NS3h complex fluorescence interference counterscreen
# [8] = growth inhibition of DIPG glioma cells, dose response, cell-based, SU-DIPG-XIII, MIPE4.0, CellTiter-Glo, qHTS (AID 1347061; cut-off not given, nearly all actives have AC50 up to about 37 µM;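 further: cells exposed to compound for 48 hours before readout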); details: SU-DIPG-XIII viability, CellTiter-Glo ATP luminescence
# [9] = growth inhibition of DIPG glioma cells, dose response, cell-based, JHH-DIPG-1, MIPE4.0, CellTiter-Glo, qHTS (AID 1347062; cut-off not given, nearly all actives have AC50 up to about 27 µM); details: JHH-DIPG-1 viability, CellTiter-Glo ATP luminescence
# [10] = growth inhibition of DIPG glioma cells, dose response, cell-based, SU-DIPG-IV, MIPE4.0, CellTiter-Glo, qHTS (AID 1347063; cut-off not given, nearly all actives have AC50 up to about 30 µM;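 further: compound exposure lasted 48 hours before the viability readout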); details: SU-DIPG-IV viability, CellTiter-Glo ATP luminescence
# [11] = SU-DIPG-VI glioma cell viability, MIPE4.0 library, CellTiter-Glo luminescence, qHTS (AID 1347066; cut-off not given, nearly all actives have AC50 up to about 30 µM;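 further: cells exposed to compound for 48 hours before readout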); details: CellTiter-Glo ATP luminescence
# [12] = growth inhibition of DIPG glioma cells, dose response, cell-based, SU-DIPG-XIII, MIPE5.0, CellTiter-Glo, qHTS (AID 1347064; cut-off not given, nearly all actives have AC50 up to about 23 µM); details: SU-DIPG-XIII viability, CellTiter-Glo ATP luminescence
smiles,measurement,setting,value
CC[C@H]1OC(=O)[C@H](C)[C@@H](O[C@H]2C[C@@](C)(OC)[C@@H](O)[C@H](C)O2)[C@H](C)[C@@H](O[C@@H]2O[C@H](C)C[C@H](N(C)C)[C@H]2O)[C@](C)(O)C[C@@H](C)C(=O)[C@H](C)[C@@H](O)[C@]1(C)O,fluorescence slope change,[1],76.3% (active)
same,outcome,[2],inactive
same,outcome,[3],inactive
same,outcome,[4],inactive
same,outcome,[5],inactive
C1CCc2nnnn2CC1,fluorescence slope change,[1],136% (active)
same,inhibition,[6],-2%
same,fluorescence ratio (interference),[7],1
COc1ccc(-c2coc3cc(O)ccc3c2=O)cc1,outcome,[8],inactive
same,outcome,[9],inactive
same,outcome,[10],inactive
same,outcome,[11],inactive
NC(N)=NC(N)=Nc1ccccc1,inhibition,[6],-3%
same,fluorescence ratio (interference),[7],1
COc1ccc(-c2cc(=O)c3c(O)cc(O)cc3o2)cc1O,AC50,[8],11.8 µM (active)
same,AC50,[11],10.5 µM (active)
O=c1cc(-c2ccccc2)oc2cc(O)cc(O)c12,outcome,[8],inactive
same,outcome,[9],inactive
same,outcome,[10],inactive
same,AC50,[3],20.9 µM (active)
same,outcome,[11],inactive
same,outcome,[4],inactive
COc1cc2c(cc1OC)[C@@H]1C(=O)c3ccc4c(c3O[C@@H]1CO2)C=CC(C)(C)O4,AC50,[8],23.5 µM (active)
same,AC50,[4],18.6 µM (active)
same,outcome,[5],inactive
O=C(/C=C/C=C/c1ccc2c(c1)OCO2)N1CCCCC1,fluorescence slope change,[1],92.2% (active)
same,outcome,[2],inactive
same,outcome,[8],inactive
same,outcome,[9],inactive
same,outcome,[10],inactive
same,outcome,[12],inactive
same,outcome,[3],inactive
same,outcome,[11],inactive
same,outcome,[4],inactive
same,outcome,[5],inactive
O=C(/C=C/c1ccc(O)cc1)c1ccc(O)cc1O,inhibition,[6],0%
same,fluorescence ratio (interference),[7],0.9
same,outcome,[2],inactive
O=C(CCc1ccc(O)cc1)c1c(O)cc(O)cc1O[C@@H]1O[C@H](CO)[C@@H](O)[C@H](O)[C@H]1O,outcome,[8],inactive
same,outcome,[9],inactive
same,outcome,[10],inactive
same,outcome,[12],inactive
same,outcome,[3],inactive
same,outcome,[11],inactive
same,outcome,[5],inactive
O=C1C[C@@H](c2ccc(O)cc2)Oc2cc(O)cc(O)c21,outcome,[2],inactive
same,outcome,[8],inactive
same,outcome,[9],inactive
same,outcome,[10],inactive
same,outcome,[3],inactive
same,outcome,[11],inactive
same,outcome,[4],inactive
same,outcome,[5],inactive

# Source: PubChem BioAssay
